Screening results: PubChem, National Center for Advancing Translational Sciences (NCATS)
Tb PFK inh: inhibitors of T. brucei phosphofructokinase. T. brucei PFK, ADP-Glo luminescence. actives 0.17% (n = 330,000). Potency, µM (highest dose often 57.5 µM), for the others: at the top dose activity, negative = inhibition, actives largely listed as inhibitors;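 further: potency means the concentration at half of the fitted maximal effect; 0% = uninhibited 1x PFK enzyme wells and -100% = no-enzyme wells; nearly all actives have a fitted effect of over 60% in size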
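1.25 nM PFK with 0.5 mM F6P and 0.1 mM ATP in 0.1 M TEA pH 8.0, 5 mM MgCl2, incubated 45 min at room temperature; ADP measured by ADP-Glo luminescence; compounds titrated up to 57 uM.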
PI5P4Ka inh: PI5P4K alpha (human) kinase inhibition; actives 1.2% (n = 330,000); PI5P4Kalpha enzyme, ADP-Glo luminescence, 60 min; active compounds read low; max response, %; active means max response of -50% or lower; inconclusive means between -30% and -50%; inactive means -30% or higher; further: value at the top dose of about 77 µM
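Quantitative HTS of the MLSMR library against PI5P4Kalpha with substrate. ATP added last at 5 microM final; room temperature, 60 minutes. Remaining ATP depleted, ADP converted and read as luminescence.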
PI4K2A inh: blocks human PI4K2A kinase activity. Q9BTU6. purified PI4K2A, ADP-Glo luminescence, 1 h; active compounds read low. activity change, negative = inhibition, % at 76.9 µM. actives 0.13% (n = 420,000); in the data active means activity change below about -50%; inconclusive means mostly about -30% to -49%;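 further: -100% = wells without enzyme as full effect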
Target sequence (Q9BTU6 whole entry, looked up): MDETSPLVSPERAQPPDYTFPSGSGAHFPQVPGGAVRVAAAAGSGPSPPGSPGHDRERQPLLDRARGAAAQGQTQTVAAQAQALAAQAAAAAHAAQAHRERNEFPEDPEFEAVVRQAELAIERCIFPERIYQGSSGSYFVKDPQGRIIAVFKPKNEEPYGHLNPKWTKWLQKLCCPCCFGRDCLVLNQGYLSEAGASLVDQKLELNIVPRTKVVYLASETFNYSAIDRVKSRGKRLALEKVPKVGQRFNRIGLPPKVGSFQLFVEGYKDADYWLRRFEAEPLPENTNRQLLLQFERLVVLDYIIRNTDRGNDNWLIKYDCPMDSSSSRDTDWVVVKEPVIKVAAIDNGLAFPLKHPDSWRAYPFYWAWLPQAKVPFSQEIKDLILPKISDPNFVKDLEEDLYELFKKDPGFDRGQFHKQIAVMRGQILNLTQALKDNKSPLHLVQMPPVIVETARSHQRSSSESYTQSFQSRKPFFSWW
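PI4K2A activity was measured by ADP-Glo luminescence: enzyme (4 ug/mL stock) and phosphatidylinositol (1.2 mM stock) in Tris pH 7.5/MgCl2/EGTA/Triton X-100 buffer were reacted with ATP (300 microM stock) for one hour at ambient temperature.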
Pin1 inhibitor: inhibitors of human Pin1; Q13526; Pin1 FP peptide displacement, HiFluor488, 10 min; Potency, µM (top dose mostly 115 µM), for the others: top-dose activity, negative = inhibition, actives largely listed as inhibitors; actives 0.009% (n = 390,000); AID 504891; active means well fitted inhibition curve with a large enough effect in the polarisation, with a control signal flat, not every such curve was filed as active; inconclusive means small, poorly fitted or top-dose-only effect, or effect the other way, or a change in a side signal; inactive means no such curve, though single readings can be large or run the other way; the % refers to the polarisation; further: potency means the concentration at half of the fitted maximal effect
Target sequence (Q13526 whole entry, looked up): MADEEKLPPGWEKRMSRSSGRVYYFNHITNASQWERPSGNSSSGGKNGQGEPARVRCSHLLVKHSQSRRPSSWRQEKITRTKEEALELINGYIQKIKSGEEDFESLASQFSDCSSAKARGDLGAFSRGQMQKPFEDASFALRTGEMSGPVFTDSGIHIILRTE
Tb PGK inh: blocks T. brucei phosphoglycerate kinase; P07378; PGK/GAPDH coupled, Kinase-Glo luminescence, 60 min; Potency, µM (highest dose often 57.5 µM), without a hit: at the top dose activity change, negative = inhibition, actives largely listed as inhibitors; actives 0.043% (n = 380,000); further: potency means the concentration at half of the fitted maximal effect; nearly all actives have a fitted effect of over 60% in size
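Luminescent ATP detection (Kinase-Glo Plus) follows a 60-minute room-temperature incubation, with wells lacking PGK as controls. Buffer: 100 mM TEA (pH 7.6), 5 mM MgCl2, 0.01% Tween-20. Coupling enzyme GAPDH (100 nM final) supplies unstable 1,3-BPG in-well.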
Starred values were filed as active, the others as inactive; i = inactive; ? = inconclusive; nt = no result shown. Many of the other results were omitted from the sample, so hits are more common in it than they were. Unless noted, the call rests on the fitted dose curve; in most records, active means well fitted curve in the direction sought with a large enough effect; inconclusive means small, poorly fitted or top-dose-only effect, or another doubt; inactive means no such curve, though single readings can be large; an effect the other way counts as inactive or inconclusive. Unless noted, on the % scale 0 is the no-effect control and ±100 the full control effect.

SMILES	Tb PFK inh	PI5P4Ka inh	PI4K2A inh	Pin1 inhibitor	Tb PGK inh
Cc1ccc(-n2nnnc2SCc2nc3sc(C)c(C)c3c(=O)[nH]2)cc1	2%	-1	0	?	3%
N#Cc1ccc2sn(-c3ccccc3)c(=O)c2c1	nt	-108*	-2	nt	-6%
COCCn1c(C)cc(C(=O)CN2CCCCC2)c1C	1%	8	-1	-1%	4%
Nc1ccc2nc(-c3ccccc3)[nH]c2c1	-4%	-12	-7	2%	-8%
CS(=O)(=O)N(CC(=O)N1CCCC1)c1ccc(F)cc1	nt	4	-3	nt	3%
C#CCOCCOCCOCCNc1nc(N2CCN(C(=O)CCCCCCCCCCNC(=O)[C@H](CCCCN)n3cc(C[C@@H](C)CC)nn3)CC2)nc(N2CCN(C(=O)CCCCCCCCCCNC(=O)[C@@H]([C@H](C)O)n3cc(C)nn3)CC2)n1	0%	?	-2	70%	7%
O=C(CCC1CCCN(C(=O)CCC(F)(F)F)C1)NCc1ccc(F)c(F)c1 (stereo unspecified)	2%	1	0	?	7%
C=CCn1c(C)cc(C(=O)Cn2ncc(Cl)c(Cl)c2=O)c1C	4%	-72*	-19	?	6%
O=C1CSC(=S)N1N=Cc1ccccc1O	nt	-85*	-8	17%	-2%
Cc1cccc2c1c1ccc3c(c1n2C)C(=O)C=CC3=O	-9%	-73*	-22	?	-8%
Cc1ccc(C(=O)NC2CCCCN(Cc3ccccc3C)C2=O)cc1 (stereo unspecified)	nt	nt	2	nt	nt
C=CC(=O)NCC1OCCc2ccccc21 (stereo unspecified)	2%	0	-2	1%	-2%
CCOc1cccc(C(=O)Nc2ccc(S(=O)(=O)N(Cc3ccccc3)c3ccccc3)cc2)c1	nt	nt	-1	14%	-10%
O=C(Nc1cccc(O)c1)c1cc(-c2ccc3c(c2)OCO3)on1	-8%	-27	-72*	2%	-10%
CN1CCN(C(c2ccc(Cl)cc2)c2cc(Cl)c3cccnc3c2O)CC1 (stereo unspecified)	-20%	-62*	13	5%	-8%
CC(C)(C)C(=O)Cn1ncc(Cl)c(Cl)c1=O	3%	1	5	1%	nt
Cc1ccccc1NC(=O)c1cc(-c2ccco2)nc2ccccc12	nt	?	-7	?	?
N#Cc1ccc(/C=C2\CCCCn3c2nc2cc(C(=O)O)ccc2c3=O)cc1	1%	-53*	-4	1%	-1%
Cc1coc2c1c(C)cc1oc(=O)c(Cc3ccccc3)c(C)c12	-1%	nt	-84*	2%	0%
COc1ccccc1OCCNC(=O)CCS(=O)(=O)c1ccccc1	0%	-11	4	0%	-7%
CCOc1ccc(-c2cc3c(=O)n(CC(=O)NCc4ccc(C)cc4)ccn3n2)cc1	nt	nt	1	0%	nt
CCN(CC)C(=O)C1CCN(S(=O)(=O)c2ccc3c(c2)CCCN3C(C)=O)CC1	nt	nt	-2	-12%	i
Cc1ccc(C(=O)C2C(=O)c3ccccc3C2=O)cc1	1%	nt	-3	1%	-5%
O=C(Nc1nc(-c2ccccc2)cs1)c1ccco1	4%	3	-1	-5%	-2%
CCOc1ccc(OCc2cccc(C(=O)O)c2)cc1	-1%	nt	-58*	-2%	-25%
SMILES	Tb PFK inh	PI5P4Ka inh	PI4K2A inh	Pin1 inhibitor	Tb PGK inh
CCOP(=O)(OCC)C(NC(=O)Nc1cccc(Cl)c1)C(N)=O (stereo unspecified)	0%	1	7	0%	nt
Cc1ccccc1S(=O)(=O)NC(=O)C1(C)CCN1C(=O)C(C)(C)c1ccccc1 (stereo unspecified)	nt	-5	-1	nt	nt
Fc1ccc(C2CC(c3ccco3)n3ncnc3N2)cc1 (stereo unspecified)	0%	0	-6	0%	-1%
C/C(=N\OCc1nc2ccccc2c(=O)n1/N=C/c1cc([N+](=O)[O-])ccc1O)c1ccccc1	3%	-54*	-3	16%	-12%
COc1ccc(/C=N/NC(=O)Cn2cnc3ccccc3c2=O)cc1	11%	0	0	-1%	7%
O=C(O)COc1ccccc1C=NNC(=O)c1ccc(NS(=O)(=O)c2cccs2)cc1	10%	-57*	-3	-5%	i
Cc1ccccc1NC(=O)CSc1[nH]c(=O)cc(C)c1C#N	-9%	-56*	-5	?	-14%
O=C1N=c2ccc(Br)cc2=C1c1sc(=S)n(NS(=O)(=O)c2ccccc2)c1O	1%	-98*	-10	-19%	-8%
CCOc1cc(/C=C2\SC(=Nc3ccc(CC)cc3)NC2=O)ccc1OCC(=O)O	-17%	-91*	-19	nt	?
O=C(/C=C/c1c(Cl)nc2ccccn12)N1CCN(c2ccc(F)cc2)CC1	-2%	3	3	3%	-11%
COc1ccc(C(=O)N2CC(=O)Nc3ccc(C)cc3C2c2ccccc2)cc1OC (stereo unspecified)	nt	nt	2	-1%	-3%
O=C(Nc1ccc(Nc2ccncc2)cc1)c1ccc(Nc2ccnc3ccc([N+](=O)[O-])cc23)cc1[N+](=O)[O-]	27%	-54*	-1	?	nt
COc1ccc2cc(C(=O)N3CCC(Cc4ccccc4)CC3)[nH]c2c1	0%	-14	-12	-11%	-2%
COc1ccc(OC)c(/C=N/c2oc(-c3ccco3)c(-c3ccco3)c2C#N)c1	-27%	-79*	-13	?	-20%
C/C(=N\NC(=O)c1cccc([N+](=O)[O-])c1)c1ccco1	2%	-23	2	-14%	-5%
CCCCCCCCNCCS(=O)(=O)NN1CCOCC1	2%	-69*	0	2%	8%
CCc1ccc(S(=O)(=O)/N=C2/C=C(Sc3ncn[nH]3)C(=O)c3ccccc32)cc1	-28%	-94*	-56*	43µM*	?
CCOc1cc(/C=C2\NC(=O)NC2=O)cc([N+](=O)[O-])c1O	?	-59*	-2	-14%	i
CC(C)Cc1c2c([nH]c(=S)c1C#N)CCCC2	-9%	?	-4	0%	-1%
OCC(O)CSc1nc(-c2ccccc2)nc2c1CCC2 (stereo unspecified)	14%	-5	-2	-1%	-9%
Cc1ccc(/C=C2\SC(=S)N(C3CCS(=O)(=O)C3)C2=O)o1 (stereo unspecified)	-3%	-53*	-8	?	-13%
O=C(N/N=C/c1c[nH]c2ccccc12)c1cc(-c2ccccc2)n[nH]1	9%	-4	-1	8%	i
COc1cccc(-c2cc(NC=O)c3ncc(-c4cccc(C(=O)N(C)C)c4)n3c2)c1	nt	-68*	-5	nt	nt
COC(=O)c1cc(Br)c(=O)n(CC(C)C)c1	1%	7	-4	-3%	0%
CCOC(=O)C1Nc2c(cc(C(F)(F)F)cc2[N+](=O)[O-])C2c3ccccc3CC12 (stereo unspecified)	nt	9	1	?	10%
O=CNc1cc(-c2cccc(F)c2)cn2c(-c3ccc(F)cc3)cnc12	nt	-23	0	nt	nt
CC(=O)Nc1ccc(Sc2ccccc2C(=O)Nc2ccc(F)cc2)cn1	0%	-14	1	-5%	8%
O=C(N/N=C/c1c(O)n(Cc2ccco2)c(=O)[nH]c1=O)c1ccccc1	-2%	-67*	-9	7%	i
O=CN1N=C(c2ccccc2)CC1c1ccccc1[N+](=O)[O-] (stereo unspecified)	0%	-4	5	-7%	3%
